Values without a mark were called inactive. Results filed as inconclusive are left out. Calls of active or inactive are those of the source. Unless noted, the call rests on the fitted dose curve; in most records, active means well fitted curve in the direction sought with a large enough effect; inconclusive means small, poorly fitted or top-dose-only effect, or another doubt; inactive means no such curve, though single readings can be large; an effect the other way counts as inactive or inconclusive.

Assay [1] deals with Arylsulfatase A (Homo sapiens) (UniProt P15289). Kind of assay: qHTS screen for enhancers of Arylsulfatase A (ASA1): LOPAC Validation Assay (AID 720538). Particulars: ASA enzyme activity, LOPAC qHTS enhancer assay; series mostly up to 57.5 µM. In a few lines:
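Read-out: fluorescence at Ex=525/Em=598 nm after 1N NaOH final stop. Patient fibroblasts carrying ASA-I179S had 48h compound exposure, then 14h room-temperature pNCS hydrolysis (0.5mM final) in lysis buffer. Signal increase = enhanced activity.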

Assay [2] in a line: qHTS for compounds that reverse cellular toxicity of Amyloid beta (A-beta) peptide in yeast: LOPAC Validation Assay (AID 720559).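 Further: plate controls were DMSO for no effect and equimolar ferric chloride plus clioquinol rescue for full effect.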 As to conditions: yeast expressing A-beta; series mostly up to 46.1 µM. In a few lines: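 OD600 growth readout after 48 hr at 30 C; A-beta-toxic yeast plus pinned compounds in medium. Normalization: DMSO = negative, equimolar FeCl3 + clioquinol = positive.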

Assay [3] can be described thus: qHTS for Activators of Parkin Expression: LOPAC Validation Assay (NLuc Reporter) (AID 720572; further: potency means the concentration at half of the fitted maximal effect). Particulars: Parkin promoter NanoLuc reporter cells, luminescence; series mostly up to 46.1 µM. The gist of the method:
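Cells harboring the Parkin-promoter coincidence reporter were treated for 24 h at seven concentrations. NLuc output was measured sequentially after the FLuc channel and scaled between DMSO and positive control values.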
A general note: qHTS replaces the single test concentration by a dilution series.

The nature of assay [4]: qHTS for Activators of Parkin Expression: LOPAC Validation Assay (FLuc Reporter) (AID 720573;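 further: 0% = DMSO and 100% = positive control compounds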). As to conditions: Cell line, PRKN promoter firefly luciferase reporter, vehicle wells = 0, positive control = 100%; series mostly up to 46.1 µM. In a few lines:
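FLuc luminescence read-out from a neuronal line expressing a Parkin-promoter-driven coincidence reporter. Cells treated 24 h at 37 C, 5% CO2 with compounds at 7 concentrations; signal increase normalized to DMSO and positive control.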

Assay [5] addresses T1, Hexokinase-4 (Homo sapiens) + Glucokinase regulatory protein (Homo sapiens) (UniProt P35557+Q14397). The experiment in a line: qHTS assay for inhibitors of recombinant human GCK-GKRP interaction: Diaphorase-coupled assay (AID 743205). Particulars: G6PDH/diaphorase resorufin fluorescence; series mostly up to 57.5 µM. The gist of the method: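 Resorufin fluorescence (525/590 nm), read each minute over 30 min, reports GCK activity coupled via G6PDH and diaphorase. Reaction: 10 nM GST-GCK, 10 nM FLAG-GKRP, 5 mM glucose, 0.4 mM ATP, 0.15 mM NADP+, 0.1 mM resazurin.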

The target of assay [6] is T1, Hexokinase-4 (Homo sapiens) + Glucokinase regulatory protein (Homo sapiens). The experiment in a line: qHTS assay for inhibitors of recombinant human GCK-GKRP interaction: HTRF assay (AID 743207).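 Further: 0% = DMSO with GCK present and -100% = DMSO wells lacking GCK.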 Particulars: recombinant GCK-GKRP HTRF binding, 60 min, with sorbitol-6-phosphate; series mostly up to 57.5 µM. The gist of the method:
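HTRF read-out (ex 320 nm; 615/665 nm emission) after 60 min RT equilibration of 5 nM GST-GCK, 5 nM FLAG-GKRP, 2 uM S6P, compound and anti-FLAG/anti-GST detection antibodies; signal normalized between DMSO wells with and without GCK.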

Assay [7] has the same target. Kind of assay: qHTS assay for inhibitors of recombinant human GCK-GKRP interaction: ADP-Glo assay (AID 743206).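 Further: plate controls were DMSO plus enzyme for no effect and no enzyme for full effect.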 Particulars: ADP-Glo luminescence, 60 min, 0% = vehicle-only wells with enzyme present; series mostly up to 76.9 µM. The gist of the method: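 Pin-transferred compounds meet a 15 nM GST-GCK/15 nM FLAG-GKRP/2 uM S6P mix (dispense concentrations). ATP is then added to 0.4 mM final with 5 mM glucose, and the reaction runs 60 min at room temperature. ADP is quantified luminescently.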

Assay [8] can be described thus: qHTS assay for small molecule agonists of the antioxidant response element (ARE) signaling pathway measured by Nrf2-dependant transcriptional activity (AID 720636; active means well fitted curve in the direction sought with a large enough effect in the repeat runs; an effect the other way counts as inactive or inconclusive;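 further: HepG2 cells with an ARE-driven luciferase reporter; % of control where 0% means no effect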). Particulars: ARE-luc HepG2, Nrf2 luciferase reporter, 16 h; series mostly up to 92.4 µM. The gist of the method: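 Reporter gene assay, HepG2 ARE-luc: 16 hr compound, 37 C, 5% CO2; read-out luciferase luminescence.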

A short description of assay [9]: qHTS assay for small molecule agonists of the antioxidant response element (ARE) signaling pathway measured by Nrf2-dependant transcriptional activity - cell viability counter screen (AID 720653; active means well fitted curve in the direction sought with a large enough effect in the repeat runs; an effect the other way counts as inactive or inconclusive; further: on the % scale 0 is the no-effect control and ±100 the full control effect). Particulars: ARE-bla HepG2 viability, CellTiter-Glo ATP luminescence, 16 h; max response: stronger effect = lower value. The gist of the method: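 ARE-bla HepG2 cells (2,000/well) rested 5 hrs at 37C/5% CO2, then exposed to compounds in DMSO for 16 hrs. Viability was read in the same wells as intracellular ATP by luminescence, 30 min at room temperature after reagent addition.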

T1 sequence (P35557 whole entry, looked up): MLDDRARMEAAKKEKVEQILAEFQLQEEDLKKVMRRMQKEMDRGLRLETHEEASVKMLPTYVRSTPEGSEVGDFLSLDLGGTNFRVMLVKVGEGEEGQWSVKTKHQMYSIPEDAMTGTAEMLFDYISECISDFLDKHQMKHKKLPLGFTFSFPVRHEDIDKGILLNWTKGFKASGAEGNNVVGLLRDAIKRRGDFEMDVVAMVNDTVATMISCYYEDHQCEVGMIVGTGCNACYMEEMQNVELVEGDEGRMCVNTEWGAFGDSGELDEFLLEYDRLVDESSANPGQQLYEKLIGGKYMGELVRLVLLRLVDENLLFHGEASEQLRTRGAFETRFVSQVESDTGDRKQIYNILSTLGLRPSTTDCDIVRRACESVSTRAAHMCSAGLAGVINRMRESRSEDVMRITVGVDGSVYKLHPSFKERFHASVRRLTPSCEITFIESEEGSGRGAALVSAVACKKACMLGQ
T1 sequence (Q14397 whole entry, looked up): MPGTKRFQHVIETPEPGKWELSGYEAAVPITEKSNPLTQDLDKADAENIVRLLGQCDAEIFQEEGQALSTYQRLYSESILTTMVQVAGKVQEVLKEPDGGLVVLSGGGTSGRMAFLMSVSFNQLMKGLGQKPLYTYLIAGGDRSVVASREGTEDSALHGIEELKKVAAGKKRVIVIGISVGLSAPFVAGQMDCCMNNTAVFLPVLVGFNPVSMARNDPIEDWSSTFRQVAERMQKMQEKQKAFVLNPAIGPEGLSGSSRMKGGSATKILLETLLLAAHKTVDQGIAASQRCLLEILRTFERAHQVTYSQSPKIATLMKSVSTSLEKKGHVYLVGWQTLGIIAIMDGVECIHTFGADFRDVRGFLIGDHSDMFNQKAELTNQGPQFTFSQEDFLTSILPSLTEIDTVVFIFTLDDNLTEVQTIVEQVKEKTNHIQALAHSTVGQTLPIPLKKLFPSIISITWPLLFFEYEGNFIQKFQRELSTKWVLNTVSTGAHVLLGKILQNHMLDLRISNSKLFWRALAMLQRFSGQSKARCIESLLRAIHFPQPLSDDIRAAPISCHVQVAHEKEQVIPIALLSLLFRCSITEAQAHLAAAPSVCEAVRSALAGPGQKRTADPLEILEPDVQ
Sequence of Arylsulfatase A (Homo sapiens) (P15289 whole entry, looked up): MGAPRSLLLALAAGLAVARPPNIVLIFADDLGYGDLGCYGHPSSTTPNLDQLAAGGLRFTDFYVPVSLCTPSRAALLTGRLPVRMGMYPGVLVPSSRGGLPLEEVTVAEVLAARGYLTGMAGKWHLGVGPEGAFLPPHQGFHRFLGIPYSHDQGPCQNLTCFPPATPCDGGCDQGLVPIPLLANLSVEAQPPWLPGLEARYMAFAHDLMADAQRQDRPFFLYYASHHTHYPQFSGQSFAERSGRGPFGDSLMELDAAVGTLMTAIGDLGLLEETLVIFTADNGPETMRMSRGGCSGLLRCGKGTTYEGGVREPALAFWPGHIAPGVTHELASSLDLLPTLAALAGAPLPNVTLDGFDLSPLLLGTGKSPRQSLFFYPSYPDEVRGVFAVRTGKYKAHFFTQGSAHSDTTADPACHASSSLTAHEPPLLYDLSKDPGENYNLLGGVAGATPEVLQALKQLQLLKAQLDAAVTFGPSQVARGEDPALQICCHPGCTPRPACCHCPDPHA

In the case of `CC1=C(CC(=O)O)c2cc(F)ccc2/C1=C\c1ccc(S(C)(=O)=O)cc1`, the Potency entry in [1] and in assay [3] was “inactive” each time. The compound was called inactive in [2], in assay [4], in assay [5] and in [6].
Take `COCCOC(=O)C1=C(C)NC(C)=C(C(=O)OC/C=C/c2ccccc2)C1c1cccc([N+](=O)[O-])c1` (configuration not stated): the compound was classed as inactive in [2], in [4], in assay [5], in assay [7] and in assay [6]. Besides, in [3], the Potency is 5.17 µM (active).
As for `Nc1ncnc2c1ncn2[C@@H]1O[C@H](CO)[C@@H](O)[C@H]1O`, the compound was called inactive in assay [2], in [4], in [5] and in [6]. The Potency entry in assay [3] was “inactive”.
With `CC[C@H]1CN2CCc3cc(OC)c(OC)cc3[C@@H]2C[C@@H]1C[C@H]1NCCc2cc(OC)c(OC)cc21`, the Potency result in assay [1] and in [3] was “inactive” each time. Moreover, the outcome in [2], in assay [5] and in assay [6] was inactive.
Regarding `OCc1cc(C(O)CNCCCCCCOCCCCc2ccccc2)ccc1O` (configuration not stated), the Potency entry in assay [1] and in assay [3] was “inactive” each time. Moreover, the call in assay [2], in assay [4] and in [6] was inactive.
Turning to `CCN(CC)C(C)CN1c2ccccc2Sc2ccccc21` (configuration not stated), the result in [5] and in assay [6] was inactive.
As for `CC(=O)OCC(=O)[C@@]1(O)CC[C@H]2[C@@H]3CCC4=CC(=O)CC[C@]4(C)[C@H]3C(=O)C[C@@]21C`, the Potency result in [1] and in assay [3] was “inactive” throughout. Moreover, the compound was called inactive in assay [2], in [4], in assay [5] and in assay [6].
As for `CCCc1c(OCCCCc2nn[nH]n2)ccc(C(C)=O)c1O`, the compound was classed as inactive in assay [8]. In addition, the max response in assay [9] was 2.63%.
In the case of `O=C1NS(=O)(=O)c2ccccc21`, the result in [8] was inactive. The max response in assay [9] is -2.82%.
`CC(C)(C(=O)O)c1ccc(C(O)CCCN2CCC(C(O)(c3ccccc3)c3ccccc3)CC2)cc1` (configuration not stated): the Potency entry in assay [1] and in [3] was “inactive” in each case. Moreover, the result in assay [2], in assay [4], in [5] and in assay [6] was inactive.
As for `C=Cc1c(C)c2cc3[nH]c(cc4nc(cc5nc(cc1[nH]2)C(C)=C5CCC(=O)O)C(CCC(=O)O)=C4C)c(C)c3C=C`, the Potency entry in assay [1] and in assay [3] was “inactive” throughout. Also, the outcome in assay [2], in assay [4], in assay [5] and in assay [6] was inactive.
`CC(CN(C)C)CN1c2ccccc2CCc2ccccc21` (configuration not stated): the Potency entry in [1] and in assay [3] was “inactive” throughout. Further, the outcome in [2], in [4], in [5], in [7] and in assay [6] was inactive.
In the case of `CCN(CC)CCNC(=O)c1cc(Cl)c(N)cc1OC`, the Potency entry in assay [1] and in [3] was “inactive” each time. Also, the compound was called inactive in [2], in assay [4], in [5] and in assay [6].
Take `C[C@](N)(Cc1ccc(O)cc1)C(=O)O`: the Potency entry in assay [1] was “inactive”. Also, the outcome in assay [5] and in assay [6] was inactive.
As to `CN(C)CC[C@@H](c1ccc(Cl)cc1)c1ccccn1`, the compound was called inactive in assay [2], in [4], in assay [5] and in [6]. Besides, the Potency entry in assay [3] is “inactive”.
With `CC(C)NC[C@H](O)c1ccc(O)c(O)c1`, the Potency result in assay [1] and in assay [3] was “inactive” each time. Moreover, the outcome in assay [2], in assay [4], in assay [5] and in assay [6] was inactive.
Turning to `CN1CCN(C2Cc3ccccc3Sc3ccc(Cl)cc32)CC1` (configuration not stated), the Potency entry in assay [1] and in assay [3] was “inactive” throughout. Further, the outcome in assay [2], in assay [4], in assay [5] and in assay [6] was inactive.
As to `N=c1c[n+](N2CCOCC2)[n-]o1`, the Potency result in [1] and in [3] was “inactive” each time. Further, the outcome in assay [2], in assay [4], in [5] and in assay [6] was inactive.
Consider `O=C1N=C(O)CN1/N=C/c1ccc(-c2ccc([N+](=O)[O-])cc2)o1`, for which the compound was classed as inactive in assay [2], in assay [4], in assay [5] and in assay [6]. Also, the Potency entry in assay [3] is “inactive”.
On to `CNCCCC1c2ccccc2C=Cc2ccccc21`, for which the Potency result in assay [1] and in assay [3] was “inactive” each time. Moreover, the outcome in [2], in [4], in assay [5] and in assay [6] was inactive.
With `C#CCN(C)Cc1ccccc1`, the result in assay [2], in assay [4], in [5] and in [6] was inactive. Moreover, the Potency result in assay [3] was “inactive”.
Consider `CCCn1cnc2c1c(=O)n(CCCCC(C)=O)c(=O)n2C`, for which the Potency entry in assay [1] and in [3] was “inactive” in each case. Also, the compound was called inactive in [2], in assay [4], in assay [5] and in assay [6].

For the origin of these results see PubChem BioAssay (NCATS).
